Data reported in PubChem BioAssay AID1159580 (chemical genetic matrix, 2015).
Hit rate of the full screen: of about 5,500 compounds, about 2,000 (36%) were called active. Inconclusive results (about 18%) are left out. No stated cut-off is given here; in the data, active means normalized growth mostly below about 0.91 (no sharp cut-off); inconclusive means no clear call, values can overlap the other calls; inactive means mostly above about 0.92. The list shows a part of the results.

Experiment: chemical genetic growth profiling, strain panel (AID 1159580);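 further: tested at 20 µM; growth read once vehicle control cultures reached saturation at 30 °C; 1 = growth at the plate median or of vehicle wells; lower values mean less growth of the strain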
Conditions: growth OD

Measured: normalized growth

Cc1ccc(C(=O)c2ccc(CC(=O)O)n2C)cc1
inactive: S. cerevisiae deletion strains, locus YJR075W, strain HOC1, active compounds read low 1.02 | S. cerevisiae deletion strains, locus YKL009W, strain mrt4, active compounds read low 0.958 | S. cerevisiae deletion strains, locus YKL068W, active compounds read low 0.99 | S. cerevisiae deletion strains, locus YKL085W, strain MDH1 (second series), active compounds read low 0.98 | S. cerevisiae deletion strains, locus YKL085W, strain MDH1, active compounds read low 0.98 | S. cerevisiae deletion strains, locus YKL160W, strain elf1, active compounds read low 1.01 | S. cerevisiae deletion strains, locus YKL190W, strain CNB1, active compounds read low 0.996 | S. cerevisiae deletion strains, locus YKR001C, strain vps1, active compounds read low 0.946 | S. cerevisiae deletion strains, locus YKR026C, strain gcn3, active compounds read low 1.01 | S. cerevisiae deletion strains, locus YKR091W, strain srl3, active compounds read low 1 | S. cerevisiae deletion strains, locus YLL001W, strain dnm1, active compounds read low 0.981 | S. cerevisiae deletion strains, locus YLL026W, active compounds read low 1.01 | S. cerevisiae deletion strains, locus YLL041C, strain sdh2, active compounds read low 1 | S. cerevisiae deletion strains, locus YLR027C, strain aat2, active compounds read low 1.02 | S. cerevisiae deletion strains, locus YLR039C, strain RIC1, active compounds read low 0.996 | S. cerevisiae deletion strains, locus YLR058C, strain SHM2, active compounds read low 1 | S. cerevisiae deletion strains, locus YLR102C, strain apc9, active compounds read low 0.973 | S. cerevisiae deletion strains, locus YLR113W, strain HOG1, active compounds read low 0.991 | S. cerevisiae deletion strains, locus YLR221C, strain rsa3, active compounds read low 0.971 | S. cerevisiae deletion strains, locus YLR258W, strain gsy2, active compounds read low 1.01 | S. cerevisiae deletion strains, locus YLR262C, strain YPT6 (second series), active compounds read low 0.994 | S. cerevisiae deletion strains, locus YLR262C, strain YPT6, active compounds read low 1 | S. cerevisiae deletion strains, locus YLR268W, strain sec22, active compounds read low 0.918 | S. cerevisiae deletion strains, locus YLR320W, strain mms22, active compounds read low 0.958 | S. cerevisiae deletion strains, locus YLR330W, strain CHS5, active compounds read low 1 | S. cerevisiae deletion strains, locus YLR342W, strain FKS1 (second series), active compounds read low 0.997 | S. cerevisiae deletion strains, locus YLR342W, strain FKS1, active compounds read low 1.02 | S. cerevisiae deletion strains, locus YLR357W, strain rsc2, active compounds read low 1.02 | S. cerevisiae deletion strains, locus YLR370C, strain arc18, active compounds read low 1 | S. cerevisiae deletion strains, locus YLR371W, strain rom2, active compounds read low 0.978 | S. cerevisiae deletion strains, locus YLR384C, strain iki3, active compounds read low 1.01 | S. cerevisiae deletion strains, locus YLR418C, strain cdc73, active compounds read low 0.968 | S. cerevisiae deletion strains, locus YML016C, strain PPZ1, active compounds read low 1.01 | S. cerevisiae deletion strains, locus YML032C, strain rad52, active compounds read low 0.969 | S. cerevisiae deletion strains, locus YML120C, strain ndi1, active compounds read low 0.982 | S. cerevisiae deletion strains, locus YML124C, strain tub3, active compounds read low 0.981 | S. cerevisiae deletion strains, locus YMR058W, strain fet3, active compounds read low 1.02 | S. cerevisiae deletion strains, locus YMR078C, strain ctf18, active compounds read low 0.97 | S. cerevisiae deletion strains, locus YMR125W, strain sto1, active compounds read low 1.01 | S. cerevisiae deletion strains, locus YMR129W, active compounds read low 1.02 | S. cerevisiae deletion strains, locus YMR205C, strain PFK2, active compounds read low 1.01 | S. cerevisiae deletion strains, locus YMR223W, strain ubp8, active compounds read low 0.979 | S. cerevisiae deletion strains, locus YMR231W, strain pep5, active compounds read low 1.01 | S. cerevisiae deletion strains, locus YMR307W, strain GAS1, active compounds read low 0.991 | S. cerevisiae deletion strains, locus YNL067W, strain RPL9B, active compounds read low 1 | S. cerevisiae deletion strains, locus YNL071W, strain lat1, active compounds read low 1.02 | S. cerevisiae deletion strains, locus YNL153C, strain GIM3, active compounds read low 1 | S. cerevisiae deletion strains, locus YNL183C, strain NPR1, active compounds read low 0.928 | S. cerevisiae deletion strains, locus YNL209W, strain ssb2, active compounds read low 1.02 | S. cerevisiae deletion strains, locus YNL233W, strain BNI4, active compounds read low 1 | S. cerevisiae deletion strains, locus YNL248C, strain rpa49, active compounds read low 1.02 | S. cerevisiae deletion strains, locus YNL250W, strain rad50, active compounds read low 0.987 | S. cerevisiae deletion strains, locus YNL271C, strain bni1, active compounds read low 0.968 | S. cerevisiae deletion strains, locus YNL298W, strain CLA4, active compounds read low 0.95 | S. cerevisiae deletion strains, locus YNL307C, strain MCK1, active compounds read low 0.956 | S. cerevisiae deletion strains, locus YNL322C, strain KRE1 (second series), active compounds read low 1.03 | S. cerevisiae deletion strains, locus YNL322C, strain KRE1, active compounds read low 1 | S. cerevisiae deletion strains, locus YNR049C, strain mso1, active compounds read low 1 | S. cerevisiae deletion strains, locus YNR052C, strain pop2, active compounds read low 0.978 | S. cerevisiae deletion strains, locus YOL006C, strain TOP1, active compounds read low 0.969 | S. cerevisiae deletion strains, locus YOL012C, strain htz1 0.918 | S. cerevisiae deletion strains, locus YOL147C, strain pex11, active compounds read low 0.974 | S. cerevisiae deletion strains, locus YOR001W, strain rrp6, active compounds read low 0.975 | S. cerevisiae deletion strains, locus YOR061W, strain CKA2, active compounds read low 1 | S. cerevisiae deletion strains, locus YOR069W, strain VPS5, active compounds read low 0.997 | S. cerevisiae deletion strains, locus YOR070C, strain gyp1, active compounds read low 1.02 | S. cerevisiae deletion strains, locus YOR080W, strain dia2, active compounds read low 1.02 | S. cerevisiae deletion strains, locus YOR083W, strain WHI5, active compounds read low 0.974 | S. cerevisiae deletion strains, locus YOR106W, strain vam3, active compounds read low 1.04 | S. cerevisiae deletion strains, locus YOR136W, strain idh2, active compounds read low 0.989 | S. cerevisiae deletion strains, locus YOR144C, strain elg1, active compounds read low 0.979 | S. cerevisiae deletion strains, locus YOR184W, strain ser1, active compounds read low 0.956 | S. cerevisiae deletion strains, locus YOR231W, strain MKK1, active compounds read low 0.987 | S. cerevisiae deletion strains, locus YOR265W, strain rbl2, active compounds read low 1.01 | S. cerevisiae deletion strains, locus YOR270C, strain vph1, active compounds read low 0.934 | S. cerevisiae deletion strains, locus YOR290C, strain snf2, active compounds read low 1.01 | S. cerevisiae deletion strains, locus YOR316C, strain cot1, active compounds read low 0.974 | S. cerevisiae deletion strains, locus YPL051W, strain arl3, active compounds read low 1.01 | S. cerevisiae deletion strains, locus YPL055C, strain LGE1, active compounds read low 1.02 | S. cerevisiae deletion strains, locus YPL078C, strain atp4, active compounds read low 0.995 | S. cerevisiae deletion strains, locus YPL106C, strain sse1, active compounds read low 1.03 | S. cerevisiae deletion strains, locus YPL240C, strain hsp82, active compounds read low 1.03 | S. cerevisiae deletion strains, locus YPL241C, strain CIN2, active compounds read low 1 | S. cerevisiae deletion strains, locus YPL256C, strain CLN2, active compounds read low 0.969 | S. cerevisiae deletion strains, locus YPR119W, strain clb2, active compounds read low 0.975 | S. cerevisiae deletion strains, locus YPR141C, strain kar3, active compounds read low 0.985 | S. cerevisiae deletion strains, locus YPR163C, strain tif3, active compounds read low 0.984 | S. cerevisiae deletion strains, locus YPR167C, strain met16, active compounds read low 0.973 | S. cerevisiae deletion strains, strain wtn01, active compounds read low 0.973 | S. cerevisiae strains, strain wild type, active compounds read low 1
